This is a sample that favours compounds with a hit; in the whole collection about 3.1% have one here.
IkB signaling: IkB Signaling. AID 445, 2006. 110,000 compounds, 0.04% hits. ABC-DLBCL IkBa-CBG/CBR dual luciferase ratio, 4 h; response scale: scaled: untreated 0%, proteasome inhibitor 100%. Potency, µM (titrated, usually from 57.1 µM), for the others: at the top dose IkBa stabilization activation; active = well fitted curve in the direction sought with a large enough effect in the signal ratio, not every such curve was filed as active; inconclusive = small, poorly fitted or top-dose-only effect, or a change in a side signal; the % refers to the signal ratio;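 note: the direction sought is a rising ratio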
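Curves were fitted separately to fusion (green), unfused (red) and ratio luminescence, then classed by r2, magnitude and activity. Cells: OCI-Ly3, 4 h compound plus doxycycline at 37C; 10 uM MG-132 defined full response.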
HEK293 cAMP ctrl: qHTS Assay for Agonists of the Thyroid Stimulating Hormone Receptor: Activators of Intracellular cAMP Concentrations in Parental HEK 293 | parental HEK293 CNG cAMP sensor, membrane potential fluorescence | AID 938, 2007 | 73,000 compounds, 2.5% hits | Potency, µM (doses to about 57.1 µM), for inactives: at the top dose activation, hits mostly activators; note: % of control where 0% means no effect; nearly all actives have a fitted effect of over 55% in size
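Counterscreen for endogenous-receptor signalling: CNG-channel HEK 293 cells report cAMP rise by membrane depolarization. After 60 min dye equilibration with 100 uM RO 20-1724, compounds incubated 30 min before bottom-read fluorescence at 590 nm.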
TSHR ag: qHTS Assay for Agonists of the Thyroid Stimulating Hormone Receptor; Thyrotropin receptor (Homo sapiens), P16473; HEK293-CNG-TSHR cells (CNG channel as cAMP sensor), membrane potential dye, cAMP; Potency, µM (highest dose often 57.1 µM), without a hit: at the top dose activation, most hits filed as activators; 73,000 compounds, 0.48% hits; active = well fitted activation curve with a large enough effect in the main read-out, with a control signal flat, not every such curve was filed as active; inconclusive = small, poorly fitted or top-dose-only effect, or a change in a side signal; inactive = no such curve, though single readings can be large or run the other way; % of control where 0% means no effect;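 note: the control signal comes from parental cells without the receptor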
Target sequence (P16473 whole entry, looked up): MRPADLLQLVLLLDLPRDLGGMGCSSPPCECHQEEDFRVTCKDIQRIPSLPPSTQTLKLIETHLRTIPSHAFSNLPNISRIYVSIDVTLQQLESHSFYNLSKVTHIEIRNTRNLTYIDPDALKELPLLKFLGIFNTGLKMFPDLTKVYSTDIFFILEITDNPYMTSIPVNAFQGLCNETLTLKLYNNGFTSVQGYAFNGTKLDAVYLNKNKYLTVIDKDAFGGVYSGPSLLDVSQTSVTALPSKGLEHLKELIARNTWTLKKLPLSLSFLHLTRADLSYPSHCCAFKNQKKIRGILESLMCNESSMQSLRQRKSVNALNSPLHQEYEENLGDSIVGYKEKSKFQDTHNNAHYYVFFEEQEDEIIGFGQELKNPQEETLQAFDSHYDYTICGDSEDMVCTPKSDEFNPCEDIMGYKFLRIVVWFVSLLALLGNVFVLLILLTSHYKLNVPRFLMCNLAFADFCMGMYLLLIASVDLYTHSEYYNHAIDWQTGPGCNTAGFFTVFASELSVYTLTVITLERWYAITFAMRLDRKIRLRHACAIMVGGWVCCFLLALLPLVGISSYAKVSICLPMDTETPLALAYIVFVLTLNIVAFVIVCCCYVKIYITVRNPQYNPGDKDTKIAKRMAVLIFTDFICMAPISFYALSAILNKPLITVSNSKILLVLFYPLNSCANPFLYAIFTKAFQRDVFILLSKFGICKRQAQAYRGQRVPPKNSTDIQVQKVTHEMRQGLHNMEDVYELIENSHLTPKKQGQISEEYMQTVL
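cAMP rise detected as CNG-channel membrane depolarization by fluorescent dye (emission 590 nm), 30 min after compound, following 60 min dye loading containing 100 uM RO 20-1724 at room temperature. Cells: TSHR/CNG HEK 293, with parental CNG HEK 293 as control.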
Imprint erasure: qHTS Assay for Compounds that Induce Erasure of Genomic Imprints | 110,000 compounds, 0.02% hits | Potency, µM (highest dose often 60.7 µM), for the others: at the highest dose activity change, positive = activation, usual class: activators | mouse ES Peg3-LacZ reporter, beta-gal luminescence, 40 h
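Each well holds 300 Peg3LacZ-Neo (maternal) female ES cells incubated 40 h at 37C, 5% CO2. LacZ is measured by BetaGlo luminescence, with AC50 and maximum efficacy derived from dose-response curves.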
p53ts 39C kill: qHTS Screen for Compounds that Selectively Target Cancer Cells with p53 Mutations: Cytotoxicity of p53ts Cells at the Nonpermissive Temperature; H1299-p53A138V viability at 39C, ATP luminescence, 24 h; Potency, µM (top dose mostly 46.1 µM), for the others: at the top dose activity change, negative = cell killing, actives largely listed as cytotoxic; 130,000 compounds, 1.5% hits; note: % is set by controls: 0 for no effect and ±100 for the full control effect; nearly all actives have a fitted effect of over 55% in size
p53ts 32C tox: qHTS Screen for Compounds that Selectively Target Cancer Cells with p53 Mutations: Cytotoxicity of p53ts Cells at the Permissive Temperature. 130,000 compounds, 0.93% hits. H1299-p53A138V at 32C, ATP luminescence viability, 24 h. Potency, µM (top dose mostly 46.1 µM), inactives show top-dose activity change, negative = cytotoxicity, most hits filed as cytotoxic;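 note: 0% = DMSO and -100% = full killing by reference compound; nearly all actives have a fitted effect of over 55% in size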
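Viability by ATPlite luminescence after 24 h compound treatment (up to 46 uM) at the permissive 32C. Cells are H1299 carrying p53 A138V. Scale runs from DMSO basal to 100 uM tamoxifen as full kill; AC50 from Hill fits.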
Starred values were filed as active, the others as inactive; ? = inconclusive; nt = not tested or not shown; [ ] = dose if it differs, or a comment. Unless noted, calls come from the whole dose curve; as a rule, active = well fitted curve in the direction sought with a large enough effect; inconclusive = small, poorly fitted or top-dose-only effect, or another doubt; inactive = no such curve, though single readings can be large; an effect the other way counts as inactive or inconclusive. Potency is the fitted concentration of half-maximal effect.

SMILES | IkB signaling | HEK293 cAMP ctrl | TSHR ag | Imprint erasure | p53ts 39C kill | p53ts 32C tox
CCC(C(=O)NCCc1ccc(SC)cc1)n1nc(C)c2sc3ccccc3c2c1=O (stereo not drawn) | 1% | nt | nt | -10%[10.9 µM] | -9% | -3%
Brc1ccc(OCCOCCN2CCOCC2)cc1 | -1% | 19% | 25µM* | -18% | 7% | -16%
Cc1c(Cl)cccc1Nc1nn2c(=O)c3ccc(C(=O)NCCc4ccccc4)cc3nc2s1 | ? | nt | nt | -33%[10.9 µM] | ? | ?
O=c1c(-c2ccccc2)coc2cc(O)cc(O)c12 | nt | nt | nt | 0% | ? | ?
Cc1ccc(Nc2nc(N)nc(CSc3nnnn3-c3ccccc3)n2)cc1 | 1% | 22% | 29% | -13% | 12% | 8%
O=C(Nc1ccc(NC(=O)c2ccco2)nc1)c1cccnc1 | ? | 6% | -1% | -47% | 13µM* | 10µM*
C[C@@]12CCC(=O)C=C1CC[C@H]1C2[C@@H](O)C[C@]2(C)[C@@H]1CC[C@@]2(O)C(=O)CO (stereo partly drawn) | nt | nt | nt | -8%[10.9 µM] | nt | nt
CC(C)n1c(SCC(=O)Nc2ccccc2N2CCOCC2)nc2c1c(=O)n(C)c(=O)n2C | nt | nt | nt | nt | 26% | 5%
Cc1nonc1NC(=O)CSc1nc(C2CCCCC2)nc2ccccc12 | ? | 25µM* | ? | nt | 35% | -27%
O=c1cc(CSc2nnc(-c3cccs3)n2Cc2ccccc2)nc2sc3ccccc3n12 | ? | 10µM* | ? | -10% | -16% | 7%
O=C1c2ccccc2C(=O)N1CCCc1nc(-c2ccccn2)no1 | ? | -1% | -2% | 2% | 13% | -9%
CC(=O)NC(C(=O)O)C(C)(C)SN=O (stereo not drawn) | nt | nt | nt | 2% | nt | nt
COc1cccc(-c2nccc(NCc3cccs3)n2)c1 | 2%[11.4 µM] | ? | ? | -18% | 13µM* | ?
OC(COc1ccc(Br)cc1)CN1CCOCC1 (stereo not drawn) | -1% | ? | ? | 5% | 3% | 1%
Cc1cccc(NC(=O)c2sc3nc4c(cc3c2N)CCCCCC4)c1C | 2.5µM* | nt | nt | -19%[10.9 µM] | -16% | -6%
Oc1c(C(Nc2ccccn2)c2ccccn2)ccc2cccnc12 (stereo not drawn) | ? | 29% | 23% | -23% | 4µM* | -5%
S=c1nc[nH]c2nc[nH]c12 | nt | nt | nt | 4% | 7.9µM* | ?
COc1ccc(-n2c(/C=C(\C)O)nc(=O)c3c(C)cc(C)nc32)cc1 | -2% | 25µM* | ? | ? | 8% | 13%
COC(=O)Nc1nnc(-c2ccccc2Cl)s1 | -1% | 6% | 1% | ? | 13µM* | 10µM*
COc1ccc(-c2cc(C(=O)OCC(=O)N3CCCC3)c3ccccc3n2)cc1 | ? | 27% | 5% | -43% | 6.3µM* | 13µM*
COc1ccccc1N1CCN(C(c2ccc(C)cc2)c2nnnn2C(C)C)CC1 (stereo not drawn) | 1% | 16µM* | ? | -10% | -1% | 11%
Cc1occc1-c1nnc(SCC(=O)Nc2ccccc2)n1CCc1ccccc1 | ? | ? | ? | -7% | 0% | 6%
Cc1ccc(/C=N/N2CCN(C3c4ccccc4-c4ccccc43)CC2)s1 | nt | nt | nt | nt | 5% | 2%
c1coc(CNc2ncnc3sc4c(c23)CCCCC4)c1 | 4% | 25µM* | ? | -20% | -5% | -5%
c1csc(-c2csc3nc(CN4CCOCC4)nc(NCc4ccc5c(c4)OCO5)c23)c1 | ? | 13µM* | ? | -15% | ? | -26%
SMILES | IkB signaling | HEK293 cAMP ctrl | TSHR ag | Imprint erasure | p53ts 39C kill | p53ts 32C tox
CCN(c1ccccc1C)S(=O)(=O)c1nnc(NC(=O)c2ccccc2C)s1 | -3% | nt | nt | 14%[10.9 µM] | ? | -15%
Clc1ccccc1-c1ccc2ncnc(N3CCNCC3)c2c1 | -1%[11.4 µM] | 10% | 7% | 10µM* | 5% | 28%
COc1ccc(-c2noc(CNC(=O)c3ccco3)n2)cc1 | -2% | nt | nt | -13%[10.9 µM] | 18% | 2%
CC1CC(C)CN(S(=O)(=O)c2ccc(C(=O)Nc3nnc(-c4cccs4)o3)cc2)C1 (stereo not drawn) | 6% | 2% | -2% | -32% | 16µM* | 6%
Cc1c(Cl)cccc1-c1ccc(C(=O)Nc2ccc3oc(-c4cccnc4)nc3c2)o1 | 8% | nt | nt | -30%[10.9 µM] | 30% | -10%
O=C(c1noc2c1CCc1ccccc1-2)N1CCCc2ccccc21 | ? | 25µM* | ? | -22% | -3% | -10%
Nc1nonc1-c1nc2ccccc2n1CC(=O)NC1CCCC1 | 5% | 6.3µM* | ? | -9% | -3% | -4%
Cc1cccn2cc(-c3ccccc3)nc12 | 3% | ? | ? | -82% | ? | 13µM*
O=C(Nc1ccc(-c2noc(CCc3ccccc3)n2)cc1)c1ccco1 | ? | 8% | 12% | -61% | 10µM* | ?
CCS(=O)(=O)c1ncc(Cl)c(C(=O)NCc2ccc(OC)cc2)n1 | ? | nt | nt | -27%[10.9 µM] | ? | ?
COc1ccc(C2=CC(c3cc(Br)ccc3F)n3c(nc4ccccc43)N2)cc1 (stereo not drawn) | 23% | nt | nt | -17%[10.9 µM] | 10µM* | 16µM*
COC(=O)c1cc(NS(=O)(=O)c2cc(Br)cc3c2N(C(C)=O)CC3)cc(C(=O)OC)c1 | -1% | nt | nt | -13%[10.9 µM] | 3% | 0%
Cc1ccccc1-n1c(SCc2ccc(Cl)cc2)nc2[nH]ncc2c1=O | ? | nt | nt | -11%[10.9 µM] | -11% | 27%
Cc1cc(C)c2ccc(C)[n+]([O-])c2c1O | -1% | 1% | -10% | 15% | 10% | 4%
N#CC1=C(N)Nc2nc3ccccc3n2C1c1ccc(F)cc1 (stereo not drawn) | nt | nt | nt | nt | 9% | nt
Cc1ccc(C(=O)Nc2ccc3c(c2)OCO3)cc1S(=O)(=O)N1CCCC1 | 8% | 13% | 7% | -23% | -16% | -14%
COc1ccc(CNc2cc(-c3ccccc3Cl)ncn2)c(OC)c1 | -1%[11.4 µM] | 20µM* | ? | -12% | -10% | 6%
CCN1C(C)=C(C(=O)OC)C(c2ccccc2)N2C(=O)[C@](O)(C(=O)OC)C(c3ccccc3)C(C(=O)c3ccccc3)=C12 (stereo partly drawn) | nt | 4µM* | ? | nt | 4%[9.22 µM] | -2%[9.22 µM]
COc1cccc(CNC(=O)CN(c2ccc(C(C)C)cc2)S(=O)(=O)c2c(C)n[nH]c2C)c1 | ? | nt | nt | 18%[10.9 µM] | 12% | 13%
CCCC[C@@H]1C[C@H]1C(NC(=O)c1cccnc1)c1ccc(Cl)cc1 (stereo partly drawn) | nt | 25µM* | ? | -22% | 13µM* | ?

High-throughput results from PubChem BioAssay.
